The full list was thinned out, with hits kept by preference.
Integrin act MD: qHTS for Activators of Integrin-Mediated Alleviation for Muscular Dystrophy; AID 624291, 2012; alpha7betagal myoblasts, beta-gal FDG fluorescence, 48 h; 0.064% of 350,000 active; Potency, µM (highest dose often 38.3 µM), without a hit: at the highest dose activation, actives largely listed as activators;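 also: potency is read from the fitted curve at half-maximal effect; 100% = response of the positive control SU9516; nearly all actives have a fitted effect of over 60% in size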
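Alpha7betagal+/- myoblasts (passage 13) were plated 16-24 hr, then exposed to compounds (1:260 dilution of DMSO stock) for 48 hours at 37C. After MPER lysis, β-galactosidase reporter activity was read as FDG fluorescence (ex 480/em 540) after 30 minutes.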
Giardia killer: Small Molecules that selectively kill Giardia lamblia: qHTS. activity change, % at 7.66 µM, hits read low. 0.15% of 340,000 active. Giardia lamblia trophozoite viability; in the data active = activity change below about -80%; inconclusive = between about -30% and that limit;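 also: parasites exposed to compound for two days anaerobically before the ATP read; % is scaled to controls: 0 for no effect and ±100 for the full control effect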
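Luminescence from cellular ATP indicates surviving trophozoites (100 cells/well) following 48 hrs anaerobic compound treatment at 37 deg C; signal develops 15-30 min at room temperature.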
RORgamma inh: qHTS for inhibitors of ROR gamma transcriptional activity; 5.4% of 310,000 active; Drosophila S2 Gal4-RORgamma UAS-luciferase reporter, 20 h; Nuclear receptor ROR-gamma (Mus musculus), P51450; Potency, µM (series often up to 53.6 µM), for inactives: at the top dose activity change, negative = inhibition, hits mostly inhibitors; also: potency is read from the fitted curve at half-maximal effect; % is scaled to controls: 0 for no effect and ±100 for the full control effect; nearly all actives have a fitted effect of over 60% in size
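Stable Schneider cell line, Gal4 DNA-binding domain fused to ROR gamma, UAS-luciferase. Cmpd 1 hr RT → CuSO4 700 uM final → 20 hr RT → luciferase reagent 10 min → luminescence.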
VP16 counter: VP16 counterscreen qHTS for inhibitors of ROR gamma transcriptional activity; Drosophila S2 Gal4-VP16 UAS-luciferase, luminescence, 20 h; Potency, µM (titrated, usually from 53.6 µM), inactives show at the top dose activity, negative = inhibition, most hits filed as inhibitors; 3.5% of 310,000 active; AID 2546, 2010;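 also: Gal4-VP16 expression switched on by copper sulfate through the metallothionein promoter; potency is read from the fitted curve at half-maximal effect; % is scaled to controls: 0 for no effect and ±100 for the full control effect; nearly all actives have a fitted effect of over 50% in size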
ERG Ets-DNA blk: qHTS for Small Molecule Inhibitors of the ERG Ets/DNA interaction. fluorescence polarization, His-ERG Ets domain / labelled DNA. Potency, µM (series often up to 76.9 µM), for inactives: at the highest dose FP activity, negative = inhibition, usual class: inhibitors. 0.028% of 370,000 active. AID 624246, 2012; active = well fitted inhibition curve with a large enough effect in the polarisation, with a control signal flat; inconclusive = small, poorly fitted or top-dose-only effect, or effect the other way, or a change in a side signal; inactive = no such curve, though single readings can be large or run the other way; the % refers to the polarisation;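 also: polarization taken with two DNA probes labelled with fluorescein and Texas red; potency is read from the fitted curve at half-maximal effect; % of control where 0% means no effect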
Target sequence (P11308 whole entry, looked up, the tested form may be a part): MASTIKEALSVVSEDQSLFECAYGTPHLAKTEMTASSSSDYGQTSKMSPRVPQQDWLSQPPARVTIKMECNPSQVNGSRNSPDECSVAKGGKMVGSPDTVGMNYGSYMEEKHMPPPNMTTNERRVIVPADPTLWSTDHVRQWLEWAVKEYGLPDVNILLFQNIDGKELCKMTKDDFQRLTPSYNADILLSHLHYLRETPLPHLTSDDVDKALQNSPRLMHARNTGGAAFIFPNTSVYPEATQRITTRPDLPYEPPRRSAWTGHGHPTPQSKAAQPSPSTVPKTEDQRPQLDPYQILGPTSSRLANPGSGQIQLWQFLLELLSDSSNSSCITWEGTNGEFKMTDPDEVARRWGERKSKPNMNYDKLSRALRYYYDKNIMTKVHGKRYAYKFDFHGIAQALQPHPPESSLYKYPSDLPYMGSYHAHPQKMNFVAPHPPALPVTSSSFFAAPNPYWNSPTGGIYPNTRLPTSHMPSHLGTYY
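His-tagged ERG Ets domain (1 uM in the protein solution; 300mM KCl, 50mM Tris-HCl, 1mM EDTA, 1mM DTT, pH 7.5) received compound, then a probe mix of 5 nM fluorescein-DNA and 100nM Texas-615-DNA. Fluorescence polarization was read for both dyes.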
Numbers without * were called inactive; ? = inconclusive; . = no result shown; [ ] = remark or other dose. Unless noted, calls follow the shape of the dose curve; as a rule, active = well fitted curve in the direction sought with a large enough effect; inconclusive = small, poorly fitted or top-dose-only effect, or another doubt; inactive = no such curve, though single readings can be large; an effect the other way counts as inactive or inconclusive.

SMILES	Integrin act MD	Giardia killer	RORgamma inh	VP16 counter	ERG Ets-DNA blk
Cc1cc(C(=O)Nc2c(F)cc(F)cc2Br)c(C)o1	-0.2%	0.4	?	10µM*	6.3%
CC1(C)C2CC[C@]1(C)[C@@H](O)C2	.	.	8.9%	-2.6%	.
O=C(COc1coc(CN2CCN(c3ccccc3F)CC2)cc1=O)NCC1CCCO1 (centres undefined)	13.8%	1.3	.	.	23.4%
Cc1ccc(C(=O)NC(=S)NNC(=O)CCN2CCOCC2)cc1	-13.8%	18.0	11.2µM*	-12.5%	10.3%
CCc1ccc2[nH]c(O)c(N=Nc3nc(-c4ccccc4)cs3)c2c1	-31.4%	-3.5	12.6µM*	?	8.0%
Cc1cc(C)n(-c2nc3sc4c(c3c3nnc(SC(C)C)n23)CC(C)(C)OC4)n1	3.0%	17.0	.	.	10.2%
C/C(=N\NC(=O)CCCCCNC(=O)c1ccccc1)c1ccccc1O	-35.4%	-12.1	5.01µM*	10µM*	-1.4%
O=C(O)c1ccc(/C=N/Nc2ncc(C(F)(F)F)cc2Cl)cc1	?	-6.9	10µM*	13.1%	-7.4%
COC(=O)[C@H](C)[C@H](CC(C)C)NC(=O)[C@H](C)[C@H](CC(C)C)NC(=O)c1ccccn1	.	-14.2	14.0%	3.1%	.
CCC(=O)N1c2ccccc2CC1C(=O)NCc1ccc(CC)cc1 (centres undefined)	.	.	.	.	-2.9%
CCCN(CC(=O)Nc1cc(Cl)cc(Cl)c1)CC(=O)Nc1ccc(F)c(F)c1F	-55.2%	1.9	?	22.4µM*	-4.0%
CC(=O)OC[C@@H]1O[C@@H](O/N=C2/C[C@@H](O)[C@@H](O)[C@@H]3[C@@H]4C(=O)N(Cc5ccccc5)C(=O)[C@H]4CC[C@H]23)[C@H](OC(C)=O)[C@H](OC(C)=O)[C@@H]1OC(C)=O	.	.	-5.3%[10 µM]	-0.1%[10 µM]	.
CCOC(=O)c1cccc(NC(=O)CCc2nc(-c3ccccc3F)no2)c1	-27.5%	-1.9	-16.7%	-0.5%	-12.5%
CCC1CN(C(=O)NCc2ccccc2)c2ccccc2O1 (centres undefined)	-23.3%	17.3	?	-3.5%	-0.5%
CCc1ccc(/C(C)=N/NS(=O)(=O)c2ccc(OC)cc2)s1	10.0%	2.3	.	.	10.1%
CCOC(=O)c1c(NC(=O)CCCOc2ccc(C)cc2)sc2c1CCC(C)C2 (centres undefined)	.	.	.	.	-4.9%
Cc1ccc(CN2CCCn3nc(C(=O)NCc4ccc(N(C)C)cc4)cc3C2=O)cc1	.	.	.	.	8.6%
COc1cccc(NC(=O)c2oc3ccccc3c2NC(=O)C23CC4CC(CC(C4)C2)C3)c1	.	.	.	.	-5.6%
C/C(=N/NC(=O)c1cc2ccccc2cc1O)C1C(=O)c2ccccc2C1=O	8.4%	-2.1	?	17.8µM*	3.3%
O=C(CCS(=O)(=O)c1ccccc1)Nc1nc(-c2ccccn2)cs1	-65.0%	?	.	.	-0.3%
Clc1ccc(/C=N/Nc2nnc(Cl)c3ccccc23)cc1	8.6%	-10.7	?	-24.7%	.
O=C(NC(=S)Nc1ccccc1F)c1ccc(Br)o1	6.7%	16.0	4.47µM*	?	-20.6%
CCOc1ccc(CNC(=O)CN2C(=O)C3CCCCN3c3ccc(C(=O)N4CCCC4)cc32)cc1 (centres undefined)	.	.	.	.	-0.2%
CO[C@H]1OC2O[C@@]3(C)CC[C@H]4[C@H](C)CC[C@@H]([C@H]1C)[C@@]24OO3 (some centres undefined)	.	.	-10.7%[10 µM]	-1.1%	.
O=C1C=C[C@@H](O)[C@H]2[C@@H]3C(=O)N(c4cccc(Oc5ccccc5)c4)C(=O)[C@@H]3CC[C@H]12	.	.	-16.8%[10 µM]	2.7%[10 µM]	.
SMILES	Integrin act MD	Giardia killer	RORgamma inh	VP16 counter	ERG Ets-DNA blk
Cc1nc(-c2cccs2)sc1C(=O)NN	0.0%	7.3	?	?	-3.0%
COc1ccc(C2CC2/C(=N/O)c2ccccn2)cc1 (centres undefined)	-21.0%	-4.8	?	3.16µM*	2.4%
S=c1[nH]nc(-c2ccncc2)n1/N=C/C(Cl)=C\c1ccccc1	-61.6%	-11.3	?	?	-5.7%
O=C(Nc1nnc(-c2ccccn2)o1)c1cccc(Cl)c1	-28.9%	-23.5	0.708µM*	1µM*	1.3%
O=C(N/N=C\c1c(O)ccc2ccccc12)c1ccc(Cn2cccn2)o1	15.8%	-5.8	2.51µM*	12.6µM*	-1.9%
COc1ccc(Cl)cc1NC(=O)CC1S/C(=N/N=C2CCCCCC2)NC1=O (centres undefined)	15.5%	1.5	3.55µM*	5.01µM*	-3.4%
COc1ccc(SCC(Cc2ccccc2)N2CCN(CC(C)C)CCC2=O)cc1 (centres undefined)	.	-16.9	?	?	.
CCOC(=O)CSc1nc2cc(OC)c(OC)cc2cc1C#N	.	17.2	.	.	.
COc1ccc(/C=C/C(=O)ONC2=NCCCCC2)cc1OC	-6.0%	-18.0	11.2µM*	-24.2%	22.2%
O=C(CC1C(=O)NCCN1Cc1ccc(-c2ccccc2)cc1)NCCOc1cccnc1 (centres undefined)	4.9%	-7.8	2.8%	20µM*	-2.8%
Cc1ccc(-c2nc3ccccn3c2NC(=O)c2ccco2)cc1	-13.5%	-15.5	39.8µM*	12.3%	.
COc1ccc(/C=C/C(=O)Nc2ccccc2C(=O)O)cc1OC	.	10.2	3.55µM*	7.94µM*	.
S=C(NCc1ccc2[nH]c3c(c2c1)CCCC3)Nc1ccccc1Cl	19.0%	-4.6	3.16µM*	8.91µM*	0.0%
CCNC(=O)COC(=O)c1cc(-c2ccc(OC)cc2)nc2ccccc12	8.9%	-2.7	-0.6%	-19.6%	-1.8%
CCOC(=O)Cc1csc(NC(=S)NC(=O)c2ccc(Cl)cc2)n1	21.1%	-23.3	7.08µM*	?	-6.5%
C/C(=N\NC(=O)c1ccc([N+](=O)[O-])cc1)c1c(O)cc(C)oc1=O	-2.0%	-1.8	0.631µM*	?	-10.5%
CCOc1ccc(S(=O)(=O)Nc2cc(SCC(=O)O)c(O)c3ccccc23)cc1	-4.2%	-14.2	10µM*	?	3.4%
CCOc1ccccc1CNC(=O)c1ccc(NC(=O)N2CC(C)Sc3ccccc32)cc1 (centres undefined)	.	.	.	.	-2.2%
CCOc1ccc2nc(NC(=O)c3cccc(-c4cc5ccccc5oc4=O)c3)sc2c1	-3.2%	5.5	11.2µM*	11.2µM*	2.3%
CCN(CC)C(=O)C1CCCN(C(=O)c2cc(COc3ccc4ncccc4c3)on2)C1 (centres undefined)	-23.0%	6.0	31.3%	?	-5.9%
COc1ccc([N+](=O)[O-])cc1NC(=S)NC(C)=O	-0.4%	1.1	-8.6%	1.9%	8.0%
CCN1CCN(C(c2cccs2)C(C)NC(=O)c2c(F)cccc2F)CC1 (centres undefined)	0.0%	10.6	27.3%	-3.2%	0.1%
O=C(NCCc1ccccc1)C(=S)N1CCCCC1	13.9%	7.1	-0.6%	1.7%[10 µM]	-2.8%
COC(=O)C1=C(C(=O)OC)[C@@H]2N(C)c3ccccc3[C@@]23C[C@@H](C(=O)OC)N(C(=O)c2cccs2)C3=N1	-20.9%	14.9	19.1%	-11.1%	-5.3%
Cc1ccccc1C(=O)NNC1=NCCC1	21.0%	-6.2	12.6µM*	14.1µM*	-14.1%
O=C(C1CCC(Cn2c(=O)[nH]c3ccccc3c2=O)CC1)N1CCN(c2ccccc2)CC1 (centres undefined)	-23.9%	5.4	18.3%	-8.3%	0.4%
O=C(c1ccccc1)c1coc2c1C(=O)c1ccccc1C2=O	-46.7%	1.9	17.8µM*	?	-5.0%
c1ccc(-c2ncc(CSc3nncn3-c3ccccc3)s2)cc1	18.7%	8.0	-33.3%	16.2%	-1.2%
O=C(Nc1ccc(Br)cn1)c1cccc(C(=O)Nc2ccc(Br)cn2)c1	7.2%	-24.0	?	1.26µM*	1.7%

Source: PubChem BioAssay (National Center for Advancing Translational Sciences (NCATS))
